# Measurements as given in paper PMC4336329 (PLoS ONE, 2015).
# Among all 310,000 compounds or so, about 2,200 (0.71%) showed an effect of 50% or more. The effect is printed as a negative number. For the sample, strong results were picked, then their nearest neighbours and some compounds at random.
# Target: human ether-à-go-go-related gene (hERG) potassium channel (human, UniProt Q12809)
# Assay: primary screen, population patch clamp on CHO cells stably expressing hERG; higher = less effect of the substance
# human ether-à-go-go-related gene (hERG) potassium channel, sequence (Q12809 whole entry, looked up): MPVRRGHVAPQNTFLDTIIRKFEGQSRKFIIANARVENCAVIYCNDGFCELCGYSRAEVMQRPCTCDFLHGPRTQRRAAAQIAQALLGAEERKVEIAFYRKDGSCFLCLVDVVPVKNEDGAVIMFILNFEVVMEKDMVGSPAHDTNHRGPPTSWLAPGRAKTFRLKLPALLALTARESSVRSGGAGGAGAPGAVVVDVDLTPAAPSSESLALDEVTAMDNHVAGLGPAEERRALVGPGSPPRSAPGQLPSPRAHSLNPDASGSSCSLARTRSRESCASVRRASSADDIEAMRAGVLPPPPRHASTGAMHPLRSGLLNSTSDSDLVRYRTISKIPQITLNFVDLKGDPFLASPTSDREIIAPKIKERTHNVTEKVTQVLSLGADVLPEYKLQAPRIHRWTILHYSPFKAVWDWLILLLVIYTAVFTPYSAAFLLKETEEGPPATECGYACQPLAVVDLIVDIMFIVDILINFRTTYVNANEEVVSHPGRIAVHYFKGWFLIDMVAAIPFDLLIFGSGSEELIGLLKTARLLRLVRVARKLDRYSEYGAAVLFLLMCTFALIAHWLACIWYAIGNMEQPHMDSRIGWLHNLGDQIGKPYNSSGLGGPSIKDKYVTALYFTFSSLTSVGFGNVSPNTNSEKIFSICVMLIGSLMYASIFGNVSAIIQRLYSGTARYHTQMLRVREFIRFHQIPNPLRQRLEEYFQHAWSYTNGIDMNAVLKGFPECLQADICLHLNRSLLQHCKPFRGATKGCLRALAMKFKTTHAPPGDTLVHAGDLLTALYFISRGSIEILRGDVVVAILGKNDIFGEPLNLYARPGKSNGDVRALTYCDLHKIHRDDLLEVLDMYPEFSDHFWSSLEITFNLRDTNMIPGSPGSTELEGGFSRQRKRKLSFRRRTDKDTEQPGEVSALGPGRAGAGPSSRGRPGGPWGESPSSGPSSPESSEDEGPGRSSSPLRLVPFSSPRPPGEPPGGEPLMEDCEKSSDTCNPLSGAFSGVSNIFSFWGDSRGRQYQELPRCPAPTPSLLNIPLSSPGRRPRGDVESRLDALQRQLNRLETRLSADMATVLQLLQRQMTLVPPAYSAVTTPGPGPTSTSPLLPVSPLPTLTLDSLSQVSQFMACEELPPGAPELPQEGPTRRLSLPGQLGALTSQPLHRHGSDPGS
row,SMILES,"hERG current change (%, negative = inhibition) at 1uM [%]"
1,Cc1ccc(NC(=O)C(C)Sc2nnc(-c3cccnc3)n2-c2ccccc2)cc1 (centres unmarked),-86.2
2,O=C(N/C(=C\c1cccc([N+](=O)[O-])c1)C(=O)N1CCOCC1)c1ccc([N+](=O)[O-])cc1,-2.31
3,COC(=O)C1=C(C)N(CCCCCC(=O)O)C(=O)NC1c1ccccc1 (centres unmarked),2.67
4,COC(=O)c1nn(-c2cccc(C(F)(F)F)c2)ccc1=O,8.73
5,COc1ccc(C(=O)NC2CCN(Cc3c(F)cccc3Cl)CC2)cc1OC,10.1
6,Cc1ccc(C(=O)N/C(=C/c2ccco2)C(=O)NCCCn2ccnc2)cc1,-62.5
7,CCCOc1ccc(C2c3c(oc4cc(C)c(C)cc4c3=O)C(=O)N2CCCN2CCOCC2)cc1 (centres unmarked),7.1
8,CC(C)C(c1nnnn1Cc1ccccc1)N(CCCO)Cc1cc2cc3c(cc2[nH]c1=O)OCO3 (centres unmarked),10.4
9,Cc1cccc(CSc2ccc3nnc(-c4ccccn4)n3n2)c1,-58.9
10,CN(C)CCCNC1=CC(=O)CC(c2ccccc2)C1 (centres unmarked),-1.56
11,Cl.OC(CN1C2=NCCCN2c2ccccc21)c1ccc2c(c1)OCO2 (centres unmarked),-68.6
12,N#Cc1ccc(CN2CCN(C(=O)CCNS(=O)(=O)c3ccc(F)c(F)c3)CC2)cc1,-62.3
13,COc1ccccc1CN1[C@@H](CC(=O)O)c2cc(F)ccc2S1(=O)=O,13.9
14,C=CCn1c(=O)c(C(=O)Nc2ccc(C)cc2)c(O)c2ccccc21,15.6
15,CCOc1cc(C2C(C(=O)OCC(C)C)=C(C)N=C3SCCC(=O)N32)ccc1OC(C)=O (centres unmarked),-0.245
16,C/C=C1\COC(C(=O)NCc2ccncc2)(C(F)(F)F)C=C1C=C1CCCCC1 (centres unmarked),12.8
17,Cc1ncc(CN2CCCC(C(=O)c3sccc3C)C2)s1 (centres unmarked),12.5
18,COc1cccc(-c2cc(CC3(O)CCN(CCCc4ccccc4)CC3)on2)c1,-39.3
19,O=[N+]([O-])c1cc(C(F)(F)F)ccc1NC1CCN(Cc2ccccc2)CC1,3.28
20,CCn1c(=O)c(C(=O)NCCc2ccc(OC)c(OC)c2)c(O)c2ccccc21,8.62
21,Cc1ccc(S(=O)(=O)N2CCN(c3ccccc3)CC2)cc1C,12.5
22,COc1ccc2oc(C(=O)NCc3ccccc3CN3CCCC3)c(C)c2c1,-27.2
23,CC1CC(C)CN(C(=O)c2ccc(C(=O)c3ccccc3)cc2)C1 (centres unmarked),-1.23
24,O=C(NCc1ccccc1)c1cnc(-c2ccccn2)nc1C(F)(F)F,9.39

row,SMILES,"hERG current change (%, negative = inhibition) at 1uM [%]"
1,COc1cc(CCC(=O)OCC(=O)Nc2ccc(C)cc2Cl)cc(OC)c1OC,15.1
2,CCC1CN(C(=O)N2CCC(C(=O)NCCc3ccccc3)CC2)c2ccccc2O1 (centres unmarked),8.85
3,COc1cc2nc(CN3CCOCC3)n(CC(=O)NCC(F)(F)F)c(=O)c2cc1OC,11.5
4,COc1ccc(C(=O)N/C(=C/c2ccc(Cl)cc2)C(=O)NCc2ccncc2)cc1,-38.4
5,COc1cc2c(c(OC)c1OC)-c1c(cc3c(c1OC)OCO3)C[C@H](C)[C@@](C)(O)C2,17.5
6,CCCN1CCN(CCCNC(=O)c2ccc3c(c2)NC(=O)c2ccccc2S3)CC1,9.21
7,COc1ccc(C(=O)C2CCN(C(=O)c3ccc(OC)cc3)CC2)cc1,-76
8,O=C(/C=C/c1ccccc1)Nc1cc(S(=O)(=O)N2CCOCC2)ccc1N1CCCC1,15.7
9,CNC(=O)C(=O)NCCN1CCN(C(=O)c2ccc([N+](=O)[O-])cc2)CC1,9.09
10,COc1ccc(-n2c(-c3ccc(Br)cc3)c[n+]3c2CCC3)cc1.[Br-],-21
11,c1cc2c3c(cccc3c1)C(N1CCCCC1)=N2,-44.8
12,O=C(N/C(=C\c1ccccc1Cl)C(=O)N1CCOCC1)c1ccc([N+](=O)[O-])cc1,-31.6
13,O=C(CNC(=S)N(CCCN1CCOCC1)Cc1cccs1)NCc1ccc(Cl)cc1,-61.3
14,Br.CCc1ccc(C2=CSC3=NCCN23)cc1,1.72
15,Cc1ccccc1S(=O)(=O)N(CC(O)CN1CCCCC1)c1ccccc1 (centres unmarked),-71.2
16,Cc1cc(C)n(-c2nc(Nc3ccccc3)nc(-n3nc(C)cc3C)n2)n1,12.1
17,OCC1(CCOc2ccccc2)CCN(Cc2cn[nH]c2-c2ccccc2)CC1,-68.3
18,O=C1C2CCCCN2C(=O)N1CCN1CCN(c2ccc([N+](=O)[O-])cc2)CC1 (centres unmarked),-69.7
19,CCOC(=O)C1(CCOc2ccccc2)CCN(Cc2cc(OC)c3c(c2)OCO3)CC1,-7.24
20,COc1cccc(-c2nn(-c3ccc(C)cc3)cc2C(=O)NCC2CCCO2)c1 (centres unmarked),-0.814
21,COc1ccc(OCC(=O)Nc2ccc(OC)c(S(=O)(=O)N3CCCCC3)c2)cc1,-2.82
22,Fc1ccc(CNCCc2ccc3c(c2)OCO3)cc1,13.8
23,Cc1ccc([N+](=O)[O-])cc1S(=O)(=O)Nc1ccc(O)c(Sc2ncn[nH]2)c1,14.7
